# Entries with a potency or affinity are not part of this list.
# Tested on: Klebsiella pneumoniae
# Conditions: Concentration 20 uM; ASSAY_TEST Inhibition of Bacterial Growth; detection method Absorption (OD600); MEDIA CAMHB; plate type 384well; NBS; CORNING #3640; time 18 hr
row,SMILES,Inhibition
1,C[C@H](CCC(=O)O)[C@H]1CC[C@H]2[C@@H]3C(=O)C[C@@H]4CC(=O)CC[C@]4(C)[C@H]3CC(=O)[C@]12C [DEHYDROCHOLIC ACID],5.88%
2,CN1C(=O)CN=C(c2ccccc2)c2cc(Cl)ccc21 [DIAZEPAM],10.3%
3,Brc1c(NC2=NCCN2)ccc2nccnc12 [BRIMONIDINE],7.83%
4,CC(C)NCC(O)COc1cccc2[nH]ccc12 (stereo not drawn) [PINDOLOL],17.1%
5,Cc1c(O)c(=O)ccn1C [DEFERIPRONE],3.55%
6,C[C@]12CC[C@H](O)CC1=CC[C@@H]1[C@@H]2CC[C@@]2(C)[C@H]1CC[C@]2(C)O [METHANDRIOL],9.75%
7,CC(COc1ccccc1)N(CCCl)Cc1ccccc1.Cl (stereo not drawn) [PHENOXYBENZAMINE HYDROCHLORIDE],17.18%
8,Br.COc1ccc2c3c1O[C@H]1C[C@@H](O)C=C[C@@]31CCN(C)C2 [GALANTAMINE HYDROBROMIDE],16.19%
9,CC[C@@H]1/C=C/C=C/C[C@H](C)[C@@H](O)[C@](C)(O)C(=O)[C@H](C)[C@@H](O)[C@H](C)C(=O)[C@H](C)[C@@H](O)[C@H](C)/C=C/C(=O)O[C@H]2[C@@H](C)[C@@H](CC1)O[C@@]1(CC[C@@H](C)[C@@H](C[C@H](C)O)O1)[C@@H]2C,17.55%
10,Cl.N=C(N)NC(=O)c1nc(Cl)c(N)nc1N.O.O [AMILORIDE HYDROCHLORIDE],12.19%
11,COc1ccc2[nH]cc(C3=CCNCC3)c2c1.COc1ccc2[nH]cc(C3=CCNCC3)c2c1.O=C(O)CCC(=O)O,15.57%
12,Cl.O.Oc1cc2c(cc1O)[C@H]1c3ccccc3CN[C@@H]1CC2,11.23%
13,O=C1CN=C(c2ccccc2)c2cc([N+](=O)[O-])ccc2N1 [NITRAZEPAM],13.18%
14,CC(C)CC(N(C)C)C1(c2ccc(Cl)cc2)CCC1 (stereo not drawn) [SIBUTRAMINE],10.19%
15,COC(=O)C1=C(C)NC(C)=C(C(=O)OC)C1c1ccccc1[N+](=O)[O-] [NIFEDIPINE],22.28%
16,CC(O)(CS(=O)(=O)c1ccc(F)cc1)C(=O)Nc1ccc(C#N)c(C(F)(F)F)c1 (stereo not drawn) [BICALUTAMIDE],7.16%
17,CN1[C@@H](CC(=O)c2ccccc2)CCC[C@H]1C[C@H](O)c1ccccc1.Cl [LOBELINE HYDROCHLORIDE],19.91%

row,SMILES,Inhibition
1,COc1ccc(CCN)cc1OC,8.69%
2,CN1CC[C@@]23CCCC[C@@H]2[C@@H]1Cc1ccc(O)cc13.O=C(O)C(O)C(O)C(=O)O,17.43%
3,Br.Br.CN1CC[C@]2(c3cccc(O)c3)Cc3nc4ccccc4cc3C[C@H]2C1.O,12.17%
4,CN1[C@@H]2CC[C@H]1C[C@@H](OC(=O)c1c[nH]c3ccccc13)C2.Cl,15.9%
5,Fc1ccc([C@@H]2CCNC[C@H]2COc2ccc3c(c2)OCO3)cc1.O=C(O)/C=C\C(=O)O,6.3%
6,CN(C)C(=O)C(CCN1CCC(O)(c2ccc(Cl)cc2)CC1)(c1ccccc1)c1ccccc1.Cl [LOPERAMIDE HYDROCHLORIDE],11.49%
7,C[C@]12CC[C@H]3[C@@H](CCC4=CC(=O)CC[C@@H]43)[C@@H]1CC[C@@H]2O [NANDROLONE],5.92%
8,C[C@]12CCC(=O)C[C@@H]1CC[C@@H]1[C@@H]2CC[C@@]2(C)[C@H]1CC[C@]2(C)O [MESTANOLONE],3.85%
9,CC(=O)[C@H]1CC[C@H]2[C@@H]3CCC4=CC(=O)CC[C@]4(C)[C@H]3CC[C@]12C [PROGESTERONE],23.48%
10,CN1CCN(C(=O)O[C@H]2c3nccnc3C(=O)N2c2ccc(Cl)cn2)CC1 [ESZOPICLONE],-5.59%
11,c1ccc(Cn2ccnc2)cc1,8.34%
12,Cc1c(OCC(F)(F)F)ccnc1C[S+]([O-])c1nc2ccccc2[nH]1 (stereo not drawn) [LANSOPRAZOLE],7.47%
13,COc1cc(-c2ccc(=O)[nH]n2)ccc1OC(F)F [ZARDAVERINE],6.98%
14,Cl.NCC(O)c1ccc(O)c(O)c1 (stereo not drawn),15.27%
15,COc1cc(CNC(=O)CCCC/C=C\C(C)C)ccc1O [ZUCAPSAICIN],12.92%
16,c1ccc2c(c1)Nc1ccccc1S2 [PHENOTHIAZINE],1.87%
17,CN(C)CCc1c[nH]c2ccc(C[C@H]3COC(=O)N3)cc12 [ZOLMITRIPTAN],7.51%

# Tested on: Candida albicans
# Conditions: 20 µM
row,SMILES,Inhibition
1,C[C@H](CCC(=O)O)[C@H]1CC[C@H]2[C@@H]3C(=O)C[C@@H]4CC(=O)CC[C@]4(C)[C@H]3CC(=O)[C@]12C [DEHYDROCHOLIC ACID],3.92%
2,CN1C(=O)CN=C(c2ccccc2)c2cc(Cl)ccc21 [DIAZEPAM],2.62%
3,Brc1c(NC2=NCCN2)ccc2nccnc12 [BRIMONIDINE],3.99%
4,CC(C)NCC(O)COc1cccc2[nH]ccc12 (stereo not drawn) [PINDOLOL],3.5%
5,Cc1c(O)c(=O)ccn1C [DEFERIPRONE],4.97%
6,C[C@]12CC[C@H](O)CC1=CC[C@@H]1[C@@H]2CC[C@@]2(C)[C@H]1CC[C@]2(C)O [METHANDRIOL],4.69%
7,CC(COc1ccccc1)N(CCCl)Cc1ccccc1.Cl (stereo not drawn) [PHENOXYBENZAMINE HYDROCHLORIDE],4.97%
8,Br.COc1ccc2c3c1O[C@H]1C[C@@H](O)C=C[C@@]31CCN(C)C2 [GALANTAMINE HYDROBROMIDE],3.12%
9,CC[C@@H]1/C=C/C=C/C[C@H](C)[C@@H](O)[C@](C)(O)C(=O)[C@H](C)[C@@H](O)[C@H](C)C(=O)[C@H](C)[C@@H](O)[C@H](C)/C=C/C(=O)O[C@H]2[C@@H](C)[C@@H](CC1)O[C@@]1(CC[C@@H](C)[C@@H](C[C@H](C)O)O1)[C@@H]2C,5.45%
10,Cl.N=C(N)NC(=O)c1nc(Cl)c(N)nc1N.O.O [AMILORIDE HYDROCHLORIDE],4.98%
11,COc1ccc2[nH]cc(C3=CCNCC3)c2c1.COc1ccc2[nH]cc(C3=CCNCC3)c2c1.O=C(O)CCC(=O)O,3.46%
12,Cl.O.Oc1cc2c(cc1O)[C@H]1c3ccccc3CN[C@@H]1CC2,1.34%
13,O=C1CN=C(c2ccccc2)c2cc([N+](=O)[O-])ccc2N1 [NITRAZEPAM],3.29%
14,CC(C)CC(N(C)C)C1(c2ccc(Cl)cc2)CCC1 (stereo not drawn) [SIBUTRAMINE],2.06%
15,COC(=O)C1=C(C)NC(C)=C(C(=O)OC)C1c1ccccc1[N+](=O)[O-] [NIFEDIPINE],4.72%
16,CC(O)(CS(=O)(=O)c1ccc(F)cc1)C(=O)Nc1ccc(C#N)c(C(F)(F)F)c1 (stereo not drawn) [BICALUTAMIDE],-0.48%
17,CN1[C@@H](CC(=O)c2ccccc2)CCC[C@H]1C[C@H](O)c1ccccc1.Cl [LOBELINE HYDROCHLORIDE],2.98%

row,SMILES,Inhibition
1,COc1ccc(CCN)cc1OC,2.72%
2,CN1CC[C@@]23CCCC[C@@H]2[C@@H]1Cc1ccc(O)cc13.O=C(O)C(O)C(O)C(=O)O,2.27%
3,Br.Br.CN1CC[C@]2(c3cccc(O)c3)Cc3nc4ccccc4cc3C[C@H]2C1.O,0.66%
4,CN1[C@@H]2CC[C@H]1C[C@@H](OC(=O)c1c[nH]c3ccccc13)C2.Cl,3.12%
5,Fc1ccc([C@@H]2CCNC[C@H]2COc2ccc3c(c2)OCO3)cc1.O=C(O)/C=C\C(=O)O,2.04%
6,CN(C)C(=O)C(CCN1CCC(O)(c2ccc(Cl)cc2)CC1)(c1ccccc1)c1ccccc1.Cl [LOPERAMIDE HYDROCHLORIDE],2.32%
7,C[C@]12CC[C@H]3[C@@H](CCC4=CC(=O)CC[C@@H]43)[C@@H]1CC[C@@H]2O [NANDROLONE],7.15%
8,C[C@]12CCC(=O)C[C@@H]1CC[C@@H]1[C@@H]2CC[C@@]2(C)[C@H]1CC[C@]2(C)O [MESTANOLONE],11.7%
9,CC(=O)[C@H]1CC[C@H]2[C@@H]3CCC4=CC(=O)CC[C@]4(C)[C@H]3CC[C@]12C [PROGESTERONE],11.4%
10,CN1CCN(C(=O)O[C@H]2c3nccnc3C(=O)N2c2ccc(Cl)cn2)CC1 [ESZOPICLONE],0.3%
11,c1ccc(Cn2ccnc2)cc1,2.99%
12,Cc1c(OCC(F)(F)F)ccnc1C[S+]([O-])c1nc2ccccc2[nH]1 (stereo not drawn) [LANSOPRAZOLE],9.31%
13,COc1cc(-c2ccc(=O)[nH]n2)ccc1OC(F)F [ZARDAVERINE],1.79%
14,Cl.NCC(O)c1ccc(O)c(O)c1 (stereo not drawn),4.08%
15,COc1cc(CNC(=O)CCCC/C=C\C(C)C)ccc1O [ZUCAPSAICIN],4.72%
16,c1ccc2c(c1)Nc1ccccc1S2 [PHENOTHIAZINE],4.65%
17,CN(C)CCc1c[nH]c2ccc(C[C@H]3COC(=O)N3)cc12 [ZOLMITRIPTAN],2.65%

# From ChEMBL document CHEMBL4513141, “CO-ADD screening of NIH (USA) - Clinical Collection” (2021)
